Bioassay records from PubChem BioAssay.
Compounds with a hit are over-represented: about 12% of the library has one in this group of screens.
JMJD2A Tudor inh = JMJD2A Tudor domain (human) inhibition; Potency, µM (titrated, usually from 114 µM), for the others: at the top dose activity change, negative = inhibition, usual class: inhibitors; hit rate 4.4% among 390,000; AlphaScreen JMJD2A-Tudor / H3K4me3 peptide binding; O75164; note: % is set by controls: 0 for no effect and ±100 for the full control effect; nearly all actives have a fitted effect of over 50% in size
Target sequence (O75164 whole entry, looked up, the tested form may be a part): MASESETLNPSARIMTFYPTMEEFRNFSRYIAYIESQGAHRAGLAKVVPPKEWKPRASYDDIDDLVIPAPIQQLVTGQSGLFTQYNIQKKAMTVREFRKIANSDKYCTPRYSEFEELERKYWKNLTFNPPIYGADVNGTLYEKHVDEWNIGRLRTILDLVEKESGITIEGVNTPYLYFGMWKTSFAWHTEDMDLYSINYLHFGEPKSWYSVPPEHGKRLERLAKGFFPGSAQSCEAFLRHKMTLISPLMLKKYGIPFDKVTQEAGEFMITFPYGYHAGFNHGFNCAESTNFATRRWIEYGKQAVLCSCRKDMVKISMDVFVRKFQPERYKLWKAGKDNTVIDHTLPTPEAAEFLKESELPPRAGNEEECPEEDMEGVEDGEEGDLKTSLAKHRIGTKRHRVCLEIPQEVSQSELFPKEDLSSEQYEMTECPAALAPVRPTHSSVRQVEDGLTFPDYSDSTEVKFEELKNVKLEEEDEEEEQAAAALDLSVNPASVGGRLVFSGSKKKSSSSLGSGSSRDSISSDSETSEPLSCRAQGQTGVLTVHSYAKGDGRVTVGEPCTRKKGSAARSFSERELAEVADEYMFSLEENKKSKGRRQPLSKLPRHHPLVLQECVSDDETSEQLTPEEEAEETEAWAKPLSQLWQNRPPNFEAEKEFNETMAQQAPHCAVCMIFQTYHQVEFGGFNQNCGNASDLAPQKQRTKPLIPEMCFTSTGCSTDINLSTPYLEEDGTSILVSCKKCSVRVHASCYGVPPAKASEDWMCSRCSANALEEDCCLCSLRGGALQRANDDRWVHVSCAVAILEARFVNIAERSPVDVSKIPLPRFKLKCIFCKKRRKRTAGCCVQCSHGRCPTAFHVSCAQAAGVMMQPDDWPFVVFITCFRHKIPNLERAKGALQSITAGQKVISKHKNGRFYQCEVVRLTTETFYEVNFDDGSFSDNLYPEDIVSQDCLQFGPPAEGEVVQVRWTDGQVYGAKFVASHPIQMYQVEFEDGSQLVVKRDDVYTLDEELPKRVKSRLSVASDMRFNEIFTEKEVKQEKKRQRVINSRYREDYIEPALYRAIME
G9a block = inhibitors of human histone lysine methyltransferase G9a; hit rate 8.8% among 350,000; Potency, µM (titrated, usually from 102 µM), inactives show at the top dose activity, negative = inhibition, most hits filed as inhibitors; AID 504332; G9a H3K9 monomethylation, AlphaScreen, 2 h; Q96KQ7; note: % is set by controls: 0 for no effect and ±100 for the full control effect; nearly all actives have a fitted effect of over 75% in size
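Chemiluminescent proximity detection of H3K9 monomethylation, read after 10 min bead incubation in the dark. Reaction: 20 nM G9a, 500 nM biotin-H3K9 peptide, 20 uM SAM cofactor, 2 h, room temperature, following 15 min enzyme-compound preincubation.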
HP1b chromo inh = blocks HP1-beta chromodomain binding to methylated histone tails. P83916. AlphaScreen HP1-beta / biotin-H3K9me3 peptide binding. Potency, µM (top dose mostly 114 µM), inactives show top-dose activity change, negative = inhibition, actives largely listed as inhibitors. hit rate 0.56% among 390,000; note: nearly all actives have a fitted effect of over 70% in size
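Compound inhibition of the preformed complex between 50 nM HP1-beta and 50 nM biotinylated H3K9me3 peptide was read by AlphaScreen. Buffer was PBS pH 7.4 with 0.01% Tween-20. Incubations ran 30 min at room temperature, with 10 ug/mL donor/acceptor beads.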
L3MBTL1 block = L3MBTL1 (human) inhibition; AlphaScreen L3MBTL1–H3K9me1 peptide binding; hit rate 0.66% among 230,000; AID 485360; Potency, µM (doses to about 57.1 µM), for inactives: at the top dose activity, negative = inhibition, hits mostly inhibitors; Q9Y468; note: % is set by controls: 0 for no effect and ±100 for the full control effect; nearly all actives have a fitted effect of over 60% in size
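Displacement of a biotinylated histone H3(1-15) peptide monomethylated at Lys9 (75 nM) from L3MBTL1 (50 nM) was measured by AlphaScreen after a 30 min room-temperature compound incubation; cefsulodin titration served as intraplate control.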
BAZ2B block = BAZ2B (human) inhibition | hit rate 4.4% among 360,000 | Potency, µM (doses to about 114 µM), for inactives: at the top dose activity change, negative = inhibition, most hits filed as inhibitors | AID 504333 | Q9UIF8 | AlphaScreen BAZ2B-H3K14Ac peptide displacement; note: % is set by controls: 0 for no effect and ±100 for the full control effect; nearly all actives have a fitted effect of over 60% in size
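Protein-peptide AlphaScreen: BAZ2B 50 nM, b-H3K14Ac 50 nM, 1x PBS pH 7.4 + 0.01% Tween-20. Preincubation 30 min RT; cpd 30 min RT (top 110 uM); beads 20 min RT, light-protected.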
Sfp PPTase inh = inhibitors of Bacillus subtilis Sfp phosphopantetheinyl transferase | Q9F4F7 | Biochemical Sfp PPTase activity, qHTS | Potency, µM, inactives show largest response in the series, negative = inhibition, actives largely listed as inhibitors | hit rate 3.5% among 310,000;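 note: the enzyme is Sfp with the accession as filed and its product quenches rhodamine fluorescence; 0% = enzyme reaction without inhibitor and -100% = no enzyme wells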
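Fluorescence-quenching assay with 15 nM Sfp, 5 uM rhodamine-CoA and 12.5 uM BHQ-2-labelled ybbR peptide in pH 7.6 Hepes/MgCl2 buffer. Enzyme was pre-incubated with compound for 15 min at room temperature. Rate was taken from the 30-min fluorescence change (525/598 nm).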
Numbers without * were called inactive; u = inconclusive; x = no result shown; [ ] = remark or other dose. Calls come from the whole dose curve; as a rule, active = well fitted curve in the direction sought with a large enough effect; inconclusive = small, poorly fitted or top-dose-only effect, or another doubt; inactive = no such curve, though single readings can be large; an effect the other way counts as inactive or inconclusive. Potency is the fitted concentration of half-maximal effect.

SMILES	JMJD2A Tudor inh	G9a block	HP1b chromo inh	L3MBTL1 block	BAZ2B block	Sfp PPTase inh
O=C(COC(=O)/C=C/c1cccc(F)c1)Nc1ncccn1	u	71µM*	-5%	x	56µM*	-1%
Cc1ccc(C)c(NC(=O)c2ccccc2C(=O)c2ccccc2)c1	x	-11%	x	x	u	-11%
COc1ccccc1N1CCN(C(=O)c2cc(S(=O)(=O)N3CCC(C)CC3)cn2C)CC1	-10%	-12%[59 µM]	25%[57 µM]	x	-18%	x
CCc1ccc(N=C2NC(=O)/C(=C/c3ccc(OCC(=O)O)cc3)S2)cc1	u	50µM*	4%	-9%	50µM*	15%
CC(=O)c1ccc(N2CCN(CC3CCCCC3)CC2)cc1	35µM*	50µM*	u	-1%	u	-26%
Cc1csc(NC(=O)CNS(=O)(=O)c2cccs2)n1	8.9µM*	47%[12.7 µM]	5%	-2%	-2%	-2%
O=C(Nc1ccc(N2CCN(C(=O)c3ccc(Cl)cc3)CC2)cc1)c1ccc2c(c1)OCCO2	-32%	79µM*	-1%	x	-10%	4%
CCN1C(=O)[C@H]2[C@H]3CN=C(SCc4ccccc4)N3[C@@](Cc3ccccc3)(C(=O)OC)[C@H]2C1=O	89µM*	x	21%	-8%	x	x
CCOc1cccc(/C(O)=C2/C(=O)C(=O)N(CCN3CCOCC3)C2c2ccncc2)c1 (stereo not drawn)	x	x	x	11%	u	-14%
CCOc1ccc(C(=O)NC(=S)Nc2ccccc2N2CCC(C)CC2)cc1[N+](=O)[O-]	-27%	-4%[59 µM]	-1%	0%	u	25%
CCC(=O)Nc1nc(=S)ss1	-35%	8.9µM*	u	x	u	10µM*
CCOC(=O)c1cccc(NC(=S)NC(=O)c2cccnc2)c1	-8%	50µM*	31%	-2%	-19%	5%
O=C1CCCC2=C1Sc1ccc(Cl)cc1N2	-13%	4%[59 µM]	20%	-7%	u	-10%
Cc1ccc(C2(C)NC(=O)N(CC(=O)NC(C)c3ccccc3)C2=O)cc1 (stereo not drawn)	-8%	-6%	23%	x	-12%	20%
COc1ccc(C2C(C(C)=O)=C(O)C(=O)N2CCCn2ccnc2)cc1OC (stereo not drawn)	-10%	50µM*	25%	1%	u	4%
N#Cc1cccc(-c2ccc3ncnc(NCCN4CCOCC4)c3c2)c1	x	-45%[0.501 µM]	x	x	x	36%
Cc1ccc(C23CCC(=O)N2C(C(=O)O)CS3)c(C)c1 (stereo not drawn)	-17%	-10%	8%	x	-18%	-13%
CN(C)CCCN=Cc1c(O)n(Cc2ccc3c(c2)OCO3)c(=O)c2ccccc12	x	u	x	-8%	u	-2%
CCOC(=O)CSc1nc(C2CC2)cc(-c2ccc(Cl)cc2)c1C#N	-17%	-2%[59 µM]	20%	45%	19%	18µM*
CC(=O)c1c(Nc2ccc3c(c2)OCCO3)oc(C)cc1=O	-16%	79µM*	19%	8%	-9%	12%
CCCCCC(O)(c1ccc(OCC)cc1)C(CN1CCOCC1)c1ccccc1 (stereo not drawn)	-13%	0%	7%	x	-12%	-2%
O=C(NCc1ccco1)C1CCN(C(=O)N2CCOc3ccccc32)CC1	-8%	2%[59 µM]	36%	x	3%	x
COc1ccc(C2CC(=O)Oc3c(C(CCN4CCCC(C)C4)c4cc(OC)c(OC)c(OC)c4)c(OC)cc(OC)c32)cc1 (stereo not drawn)	u	x	17%	x	x	-8%
COc1ccc(C2=C(C#N)C(=O)OC2)cc1	-21%	32µM*	47%	8%	u	1%
Cc1ccc(-n2c(=O)[nH]c3c(C(N)=O)nc(CC(C)C)nc32)cc1	-18%	55%[59 µM]	36%	2%	15%	-6%
CCNC(=S)NS(=O)(=O)c1ccc(Cl)cc1	25µM*	u	-11%	0%	-2%	-6%
